# Tests used:
# Assay in all cases: DAPPL (digital affinity profiling via proximity ligation, sequencing); 10 mM Tris-HCl pH 7.5, 50 mM NaCl, 1 mM DTT, 4% glycerol, room temperature, 30 min; GST-TFs on glutathione beads, 16-mer random dsDNA library, 0.1% formaldehyde crosslink after washing; high values mean tight binding
# FEV = target: T1, FEV (Homo sapiens, UniProt Q99581 1-238); conditions: protein: recombinant; tags: N-terminal GST; dsDNA, one strand shown
# T1 sequence: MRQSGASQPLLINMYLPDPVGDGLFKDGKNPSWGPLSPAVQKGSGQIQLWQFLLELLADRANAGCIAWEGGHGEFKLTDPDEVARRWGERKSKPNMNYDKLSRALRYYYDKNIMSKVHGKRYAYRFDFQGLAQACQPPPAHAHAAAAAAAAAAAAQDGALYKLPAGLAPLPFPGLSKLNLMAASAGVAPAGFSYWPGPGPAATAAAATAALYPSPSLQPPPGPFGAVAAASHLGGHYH
# Procedure, shortened: (§1)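 Binding signal is defined as a hexamer's read frequency for one factor over its frequency for the tag-only sample. To obtain reads, GST-fused human transcription factors were expressed in yeast, captured on glutathione beads, barcoded with DNA and pooled with that sample. Pools met 200 nmole of a 16-mer random double-stranded DNA library in Tris/NaCl/DTT/glycerol buffer for 30 min at room temperature before washing, 0.1% formaldehyde crosslinking, proximity ligation (BsaI/T4 ligase, 1 h, 37 °C), PCR and Illumina NextSeq500 sequencing.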
# ETV5 = ETV5 (Homo sapiens, UniProt P41161 1-510); conditions: protein: recombinant; tags: N-terminal GST; dsDNA, one strand shown
# ETV5, sequence (P41161 whole entry): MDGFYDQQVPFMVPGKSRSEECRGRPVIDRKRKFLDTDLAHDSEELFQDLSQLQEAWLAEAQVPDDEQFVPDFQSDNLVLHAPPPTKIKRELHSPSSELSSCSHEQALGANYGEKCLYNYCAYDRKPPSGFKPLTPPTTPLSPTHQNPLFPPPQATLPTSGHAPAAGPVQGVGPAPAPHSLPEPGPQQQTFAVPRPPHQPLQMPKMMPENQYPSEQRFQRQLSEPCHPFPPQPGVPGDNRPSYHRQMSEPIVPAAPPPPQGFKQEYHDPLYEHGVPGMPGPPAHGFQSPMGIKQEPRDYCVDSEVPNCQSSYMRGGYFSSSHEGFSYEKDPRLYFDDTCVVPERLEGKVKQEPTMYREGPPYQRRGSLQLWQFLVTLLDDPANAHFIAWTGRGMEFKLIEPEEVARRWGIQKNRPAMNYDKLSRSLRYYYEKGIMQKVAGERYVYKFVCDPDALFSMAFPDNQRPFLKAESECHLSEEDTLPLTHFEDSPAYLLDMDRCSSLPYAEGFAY
# Procedure, shortened: as §1
# HSF1 = HSF1 (Homo sapiens, UniProt Q00613 1-529); conditions: protein: recombinant; tags: N-terminal GST; chain copies: 3; dsDNA, one strand shown
# HSF1, sequence (Q00613 whole entry): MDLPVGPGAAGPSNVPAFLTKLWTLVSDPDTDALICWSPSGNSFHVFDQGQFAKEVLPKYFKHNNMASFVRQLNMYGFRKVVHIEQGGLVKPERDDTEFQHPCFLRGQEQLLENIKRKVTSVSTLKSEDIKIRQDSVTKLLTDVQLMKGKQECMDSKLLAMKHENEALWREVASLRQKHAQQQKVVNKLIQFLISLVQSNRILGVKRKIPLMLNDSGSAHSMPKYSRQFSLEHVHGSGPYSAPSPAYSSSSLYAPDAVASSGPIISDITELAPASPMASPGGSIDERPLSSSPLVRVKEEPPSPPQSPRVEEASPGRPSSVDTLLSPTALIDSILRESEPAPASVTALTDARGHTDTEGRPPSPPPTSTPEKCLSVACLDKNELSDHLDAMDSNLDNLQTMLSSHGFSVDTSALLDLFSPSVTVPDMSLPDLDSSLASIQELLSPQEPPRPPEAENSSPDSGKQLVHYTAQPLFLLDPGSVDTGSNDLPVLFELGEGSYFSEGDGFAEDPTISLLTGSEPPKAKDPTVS
# Procedure, shortened: as §1
# SPIC = target: T2, SPIC (Homo sapiens, UniProt Q8N5J4 1-248); conditions: protein: recombinant; tags: N-terminal GST; dsDNA, one strand shown
# T2 sequence: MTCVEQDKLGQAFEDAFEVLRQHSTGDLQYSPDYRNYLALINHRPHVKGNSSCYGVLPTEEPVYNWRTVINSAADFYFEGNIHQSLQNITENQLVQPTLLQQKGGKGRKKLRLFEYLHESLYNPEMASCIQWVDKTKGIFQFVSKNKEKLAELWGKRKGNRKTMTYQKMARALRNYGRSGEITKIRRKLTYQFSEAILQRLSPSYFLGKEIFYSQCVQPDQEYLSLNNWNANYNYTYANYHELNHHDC
# Procedure, shortened: as §1
# ELF4 = ELF4 (Homo sapiens, UniProt Q99607 1-663); conditions: protein: recombinant; tags: N-terminal GST; dsDNA, one strand shown
# ELF4, sequence (Q99607 whole entry): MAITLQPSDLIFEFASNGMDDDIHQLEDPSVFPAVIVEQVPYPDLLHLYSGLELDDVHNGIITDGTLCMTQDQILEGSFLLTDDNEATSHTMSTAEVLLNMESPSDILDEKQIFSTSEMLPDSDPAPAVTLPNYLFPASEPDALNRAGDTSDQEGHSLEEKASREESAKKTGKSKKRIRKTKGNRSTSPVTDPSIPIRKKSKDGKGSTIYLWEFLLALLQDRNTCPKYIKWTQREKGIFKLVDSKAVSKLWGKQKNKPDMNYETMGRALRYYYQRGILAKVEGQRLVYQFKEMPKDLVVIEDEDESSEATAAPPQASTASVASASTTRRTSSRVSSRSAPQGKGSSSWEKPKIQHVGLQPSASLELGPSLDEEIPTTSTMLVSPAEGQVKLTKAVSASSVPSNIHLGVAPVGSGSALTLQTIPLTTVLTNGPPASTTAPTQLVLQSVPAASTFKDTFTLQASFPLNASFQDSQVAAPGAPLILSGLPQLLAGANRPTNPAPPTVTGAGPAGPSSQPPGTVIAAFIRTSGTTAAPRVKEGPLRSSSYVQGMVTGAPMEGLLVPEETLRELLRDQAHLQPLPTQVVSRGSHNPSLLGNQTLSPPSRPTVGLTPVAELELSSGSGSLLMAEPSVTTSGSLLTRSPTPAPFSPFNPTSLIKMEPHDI
# Procedure, shortened: as §1
# ELK4 = target: T3, ELK4 (Homo sapiens, UniProt P28324-2 1-405); conditions: protein: recombinant; tags: N-terminal GST; dsDNA, one strand shown
# T3 sequence: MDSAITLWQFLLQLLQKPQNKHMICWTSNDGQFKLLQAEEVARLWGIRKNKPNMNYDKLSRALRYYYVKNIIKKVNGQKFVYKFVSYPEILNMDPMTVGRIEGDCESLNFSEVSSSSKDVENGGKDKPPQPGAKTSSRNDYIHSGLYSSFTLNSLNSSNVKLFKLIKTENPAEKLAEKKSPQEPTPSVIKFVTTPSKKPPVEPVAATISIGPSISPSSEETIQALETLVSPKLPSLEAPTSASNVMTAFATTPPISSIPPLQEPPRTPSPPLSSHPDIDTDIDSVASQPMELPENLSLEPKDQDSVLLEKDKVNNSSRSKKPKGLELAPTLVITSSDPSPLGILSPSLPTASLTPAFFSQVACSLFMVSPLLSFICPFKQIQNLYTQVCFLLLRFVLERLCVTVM
# Procedure, shortened: as §1
# ETV2 = target: T4, ETV2 (Homo sapiens, UniProt O00321 1-342); conditions: protein: recombinant; tags: N-terminal GST; dsDNA, one strand shown
# T4 sequence: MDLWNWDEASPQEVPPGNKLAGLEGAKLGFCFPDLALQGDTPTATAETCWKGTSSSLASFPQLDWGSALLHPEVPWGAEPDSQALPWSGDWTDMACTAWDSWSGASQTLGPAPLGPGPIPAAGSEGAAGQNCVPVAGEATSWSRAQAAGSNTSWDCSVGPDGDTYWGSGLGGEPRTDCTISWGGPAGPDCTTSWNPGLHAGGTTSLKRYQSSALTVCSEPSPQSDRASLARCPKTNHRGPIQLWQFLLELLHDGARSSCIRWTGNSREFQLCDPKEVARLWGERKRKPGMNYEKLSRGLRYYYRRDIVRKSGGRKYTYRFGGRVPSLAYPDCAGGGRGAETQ
# Procedure, shortened: as §1
# ELF3 = target: T5, ELF3 (Homo sapiens, UniProt P78545 1-371); conditions: protein: recombinant; tags: N-terminal GST; dsDNA, one strand shown
# T5 sequence: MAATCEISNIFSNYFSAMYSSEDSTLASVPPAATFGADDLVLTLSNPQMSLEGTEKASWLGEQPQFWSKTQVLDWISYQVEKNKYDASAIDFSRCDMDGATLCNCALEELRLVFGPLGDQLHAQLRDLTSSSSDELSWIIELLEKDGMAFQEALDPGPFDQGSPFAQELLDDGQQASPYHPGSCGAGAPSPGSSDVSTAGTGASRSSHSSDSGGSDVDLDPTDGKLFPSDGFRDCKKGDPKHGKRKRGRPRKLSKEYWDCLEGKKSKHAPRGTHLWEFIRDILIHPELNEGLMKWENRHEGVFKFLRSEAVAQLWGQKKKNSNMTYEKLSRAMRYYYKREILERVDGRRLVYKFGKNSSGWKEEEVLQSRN
# Procedure, shortened: as §1
# CRX = CRX (Homo sapiens, UniProt O43186 1-299); conditions: protein: recombinant; tags: N-terminal GST; dsDNA, one strand shown
# CRX, sequence (O43186 whole entry): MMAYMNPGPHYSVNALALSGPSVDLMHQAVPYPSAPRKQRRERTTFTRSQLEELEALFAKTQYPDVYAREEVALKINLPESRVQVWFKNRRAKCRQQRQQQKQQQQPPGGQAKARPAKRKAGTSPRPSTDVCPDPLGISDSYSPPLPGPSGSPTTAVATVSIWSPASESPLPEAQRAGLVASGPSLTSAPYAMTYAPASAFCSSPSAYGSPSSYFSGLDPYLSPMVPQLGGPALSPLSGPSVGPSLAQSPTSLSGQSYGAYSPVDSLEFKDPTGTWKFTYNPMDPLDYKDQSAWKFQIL
# Procedure, shortened: as §1
# ETV1 = ETV1 (Homo sapiens, UniProt P50549 1-477); conditions: protein: recombinant; tags: N-terminal GST; dsDNA, one strand shown
# ETV1, sequence (P50549 whole entry): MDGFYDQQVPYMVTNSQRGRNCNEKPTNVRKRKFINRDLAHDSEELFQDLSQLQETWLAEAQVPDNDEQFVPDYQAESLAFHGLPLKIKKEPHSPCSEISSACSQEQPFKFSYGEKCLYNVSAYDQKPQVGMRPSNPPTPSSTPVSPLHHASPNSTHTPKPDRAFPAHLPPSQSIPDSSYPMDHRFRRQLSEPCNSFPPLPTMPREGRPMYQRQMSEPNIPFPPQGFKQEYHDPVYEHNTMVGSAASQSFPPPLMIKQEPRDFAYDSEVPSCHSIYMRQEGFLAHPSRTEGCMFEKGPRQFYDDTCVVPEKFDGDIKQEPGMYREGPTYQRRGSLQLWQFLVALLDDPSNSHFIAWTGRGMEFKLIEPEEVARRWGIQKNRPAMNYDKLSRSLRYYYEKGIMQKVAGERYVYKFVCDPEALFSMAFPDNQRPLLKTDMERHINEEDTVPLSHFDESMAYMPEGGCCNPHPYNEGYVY
# Procedure, shortened: as §1
sequence,measurement,setting,value
GACCTT,binding signal,FEV,"1.6 fold enrichment (6-mer frequency, TF over GST control)"
same,binding signal,ETV5,"1.55 fold enrichment (6-mer frequency, TF over GST control)"
same,binding signal,HSF1,"1.52 fold enrichment (6-mer frequency, TF over GST control)"
same,binding signal,SPIC,"1.74 fold enrichment (6-mer frequency, TF over GST control)"
same,binding signal,ELF4,"1.73 fold enrichment (6-mer frequency, TF over GST control)"
same,binding signal,ELK4,"1.61 fold enrichment (6-mer frequency, TF over GST control)"
same,binding signal,ETV2,"1.63 fold enrichment (6-mer frequency, TF over GST control)"
same,binding signal,ELF3,"1.49 fold enrichment (6-mer frequency, TF over GST control)"
same,binding signal,CRX,"1.31 fold enrichment (6-mer frequency, TF over GST control)"
same,binding signal,ETV1,"1.48 fold enrichment (6-mer frequency, TF over GST control)"
